Reference: PubChem BioAssay (NCI)
Compounds without any hit were thinned out: in the full panel of roughly 83,000, 20% have a hit.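 The endpoint reported here, percent growth, reads 100 for growth as untreated, 0 for no net growth and -100 for all cells dead.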 A number with no mark means an inactive call. Active and inactive are the calls of the source. The calls were made as follows: active = growth percent below 10; inactive = the rest.

Experiments:
Assay in all cases: NCI-60 one-dose screen, 48 h (100 = growth as untreated, 0 = no growth, -100 = all killed)
Conditions in all cases: 10 µM unless noted
[1] = tested on: NCI-H23 lung
[2] = tested on: NCI-H226 lung
[3] = tested on: NCI-H322M lung
[4] = tested on: HOP-62 NSCLC
[5] = tested on: NCI-H460 lung
[6] = tested on: HOP-92 NSCLC
[7] = tested on: NCI-H522 lung
[8] = tested on: A549/ATCC NSCLC
[9] = tested on: 786-0 renal
[10] = tested on: COLO 205 colon

SMILES | growth [1] | growth [2] | growth [3] | growth [4] | growth [5] | growth [6] | growth [7] | growth [8] | growth [9] | growth [10]
COc1ccc(-c2cc(-c3cc(OC)c(OC)c(OC)c3)c(C#N)c(=O)n2CCCCC(=O)NO)cc1 | 67.4% | 82.3% | 75.1% | 65% | 55.3% | 51.9% | 54.6% | 71.9% | 83.7% | 84.3%
CC(C)(Sc1cc(C(C)(C)C)c(O)c(C(C)(C)C)c1)Sc1cc(C(C)(C)C)c(OC(=O)CCCC(=O)O)c(C(C)(C)C)c1 | 39.9% | 66.2% | 60.4% | 67% | 37% | 40.2% | 46.4% | 35% | 56.1% | 64.3%
CSc1oc(C)nc1[P+](c1ccccc1)(c1ccccc1)c1ccccc1 | 30% | 67.6% | 99% | 87.6% | 37.3% | 59.9% | 56.5% | 61.8% | 89.3% | 7.5% (active)
O=C(Nc1cccc(-c2ccc(Cl)c(C(F)(F)F)c2)c1)C1CCN(Cc2cccc3cccnc23)CC1 | 48.2% | 45.9% | 35.5% | 62.3% | -87.2% (active) | 30.2% | -53% (active) | -30.8% (active) | 31.9% | -72.2% (active)
COc1ccc(Nc2nc(-c3cc(O)c(C)c(C)c3O)cs2)cc1 | 78.1% | 96.3% | 90.9% | 69.9% | 39% | 90.5% | 34.8% | 58% | 102% | 115%
COC(=O)[C@@H](CCCCNC(=O)[C@]12CCC(C)(C)C[C@@H]1C1=CC[C@@H]3[C@@]4(C)C/C(=C/c5ccco5)C(=O)C(C)(C)[C@@H]4CC[C@@]3(C)[C@]1(C)CC2)NC(=O)[C@]12CCC(C)(C)C[C@@H]1C1=CC[C@@H]3[C@@]4(C)C/C(=C/c5ccco5)C(=O)C(C)(C)[C@@H]4CC[C@@]3(C)[C@]1(C)CC2 | 106% | 103% | 93.9% | 104% | 107% | 114% | 94.1% | 100% | 104% | 120%
Nc1c(C(=O)Nc2ccccc2C(F)(F)F)sc2nc3c(cc12)CCC3 | 95.7% | 82.6% | 87.5% | 88.6% | 105% | 96.6% | 85.7% | 90.4% | 93% | 115%
Clc1ccc2c(NC3CCC(N4CCOCC4)CC3)ccnc2c1 (stereo not given) | 62.2% | 68.9% | 101% | 66.7% | 81.8% | 48.7% | 80.8% | 74.5% | 70.6% | 81.4%
C=C1C(=O)O[C@H]2[C@H]1CC/C(COC(=O)NCc1ccc(Cn3c(=O)sn(CCCCC)c3=O)cc1)=C\CC[C@@]1(C)O[C@@H]21 | 78.6% | 75.4% | 93.4% | 81.2% | 92.6% | -15.6% (active) | -68.6% (active) | 89.3% | 32.1% | -20.8% (active)
COc1cc2ncnc(Nc3ccc(S(=O)(=O)Nc4cc(C)on4)cc3)c2cc1OCCCN1CCN(c2ccc(F)cc2)CC1 | 105% | 98.1% | 99.6% | 92.2% | 102% | 125% | 91% | 101% | 110% | 105%
CC(=O)N1N=C(c2ccc(Nc3nc(Nc4ccccc4)nc(Nc4ccccc4)n3)cc2)CC1c1cccc([N+](=O)[O-])c1 (stereo not given) | 94.6% | 113% | 96.2% | 78.8% | 107% | 56.8% | 104% | 93.3% | 89.9% | 88.1%
COc1ccccc1CNc1c2ccccc2nc2ccccc12 | 30.9% | 39.9% | 48.6% | 44.5% | 10.2% | 18.2% | 62.4% | 34.2% | 39.3% | 12.8%
CN1C(=O)/C(=C\c2c(Cl)cccc2Cl)c2ccccc21 | 90.7% | 100% | 96.5% | 86.5% | 103% | 83.4% | 83.3% | 88% | 84.3% | 113%
Cc1[nH]c(C(=O)Nc2ccccc2OC2CCNCC2)c(Cl)c1Cl | 42.8% | 98.6% | 31.3% | 11.4% | 5.07% (active) | -2.05% (active) | -24.7% (active) | 27.3% | -56.6% (active) | -9.94% (active)
Cc1ccc(C)n1-c1ccccc1-n1c(C)ccc1C | 107% | 97.8% | 99.9% | 112% | 105% | 92.4% | 96.5% | 101% | 101% | 114%
COc1cc2oc(-c3cccc(NC(=O)c4ccccc4)c3)cc(=O)c2c(OC)c1OC | 72.9% | 81.4% | 83.8% | 78.4% | 78.7% | 47.6% | 49.3% | 68.9% | 78.1% | 84.4%
COc1ccc(/C=C(\C#N)n2nnc3ccc(Cl)cc32)cc1 | 71% | 105% | 80.8% | 111% | 83.9% | 74.2% | 17.8% | 58.9% | 39.8% | 83.1%
c1csc(-c2ccc(CNc3c4ccccc4nc4ccccc34)cc2)c1 | 38.2% | 69% | 50.6% | 54.6% | 12.9% | -2.1% (active) | 28.9% | 26.7% | 30.1% | 5.13% (active)
Cc1cc(N2CCCCC2)cc(C)c1-c1csc(NC(=O)c2ccncc2)n1 | 45.1% | 60.6% | 78.2% | 62.5% | 66.9% | 53.8% | 44.1% | 49.1% | 77.5% | 60.6%
C#COc1cccc(Nc2c(C#N)cnc3ncc(NC(=O)CCl)cc23)c1 | 59.6% [6.25 µM] | 57.2% [6.25 µM] | 53.1% [6.25 µM] | 32.8% [6.25 µM] | 11.8% [6.25 µM] | 54.5% [6.25 µM] | -69.4% [6.25 µM] (active) | 31.2% [6.25 µM] | -23.4% [6.25 µM] (active) | 17.5% [6.25 µM]
Cc1csc(Nc2nc(-c3ccccn3)nc(C(Cl)(Cl)Cl)n2)n1 | 84.9% | 101% | 80.5% | 101% | 84% | 94.1% | 86.7% | 79.4% | 94.8% | 92%
CCOC(=O)C/C(=N\Nc1cc(=O)[nH]c2ccc(Br)cc12)C(=O)OCC | 91.2% | 86.9% | 92.9% | 95.9% | 101% | 76.2% | 95.2% | 106% | 106% | 107%
Cc1[nH]c(C(=O)Nc2ccc(C(=O)N3CCN(c4cc5c(cc4F)c(=O)c(C(=O)O)cn5C4CC4)CC3)cc2OC(C)C)c(Cl)c1Cl | 78.4% | 96.5% | 90.3% | 97.8% | 8.48% (active) | 46.5% | 82.1% | 38.4% | 79.8% | 114%
O=C(/C=C/c1cccc(Cl)c1)c1ccc(Nc2nc(Nc3ccc(F)cc3)nc(Nc3ccc(Cl)cc3)n2)cc1 | 97.9% | 118% | 96.6% | 91.9% | 143% | 72.9% | 102% | 87.1% | 99.1% | 108%
S=c1sc2c(Cl)nc(-c3cccnc3)nc2n1-c1ccccc1 | 17.5% | 85.2% | 61% | 27.8% | 57.4% | 25.3% | -65.8% (active) | 79.9% | 35.4% | 80%
COc1cc2c(cc1OC)C(C)N(S(N)(=O)=O)CC2 (stereo not given) | 87.1% | 78.8% | 105% | 80.2% | 111% | 98.6% | 98.4% | 101% | 89.3% | 111%
